Measured values taken from PubChem BioAssay (EPA / NIEHS).
Results filed as inconclusive are left out. Active and inactive are the calls of the source. Rule for the calls: active = hit-call score of the fitted dose curve at least 0.9, where 1 is the maximum; inconclusive = response in the unintended direction; inactive = score below 0.9.

What was measured:
[1] = molecular target: human Adenosine A2a Receptor (AdoRA2a), ADORA2A (gene 135) (UniProt P29274); assay: NVS_GPCR_hAdoRA2a: NovaScreen (NVS) G Protein-Coupled Receptor Assay for human Adenosine A2a Receptor (AdoRA2a) (AID 2283256)
In short: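 HEK293-derived receptor preparation, radioligand displacement, 1.5 h, filtration + scintillation read. Loss of bound signal scored vs DMSO. Single-point 25 uM in duplicate first, then concentration-response for actives.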

[2] = molecular target: D(1A) dopamine receptor (Homo sapiens) (UniProt P21728); assay: NVS_GPCR_hDRD1: NovaScreen (NVS) G Protein-Coupled Receptor Assay for human Dopamine Receptor D1 (DRD1) (AID 2283269)
In short: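 HEK293-derived receptor preparation; radioligand competitive displacement; 1 h; filtration + scintillation counting. DMSO = negative control/baseline. Primary: 25 uM, duplicate; secondary: concentration–response for actives.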

[3] = molecular target: human Opioid Receptor Mu (Opiate Mu), OPRM1 (gene 4988) (UniProt P35372); assay: NVS_GPCR_hOpiate_mu: NovaScreen (NVS) G Protein-Coupled Receptor Assay for human Opioid Receptor Mu (Opiate Mu) (AID 2283290);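 note: hits lower bound tracer signal versus DMSO meaning displacement of the ligand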
In short: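 CHO-derived receptor protein, cell-free; radioligand displacement, filtration + scintillation counting, read at 2.5 h. DMSO = negative control/baseline. Primary: 25 uM single conc, duplicate; secondary: concentration series.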

[4] = molecular target: Sodium channel protein type 1 subunit alpha (Rattus norvegicus) (UniProt P04774); assay: NVS_IC_rNaCh_site2: NovaScreen (NVS) Ion Channel Assay for rat Sodium Channel, Site 2 (NaCh) (AID 2283322);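 note: hit means loss of radioligand binding signal relative to DMSO so AC50 marks displacement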
In short: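 Initial duplicate single-point testing at 25 uM, followed by concentration-response runs for actives. Binding of radioligand to rat forebrain membranes quantified after 1 h via filter-based radiodetection.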

[5] = molecular target: human Phosphoinositide 3-kinase alpha (PI3Ka), PIK3CA (gene 5290) (UniProt P42336); assay: NVS_ENZ_hPI3Ka: NovaScreen (NVS) Enzymatic Assay for human Phosphoinositide 3-kinase alpha (PI3Ka) (AID 2283196)
In short: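 Chemicals were first screened at 25 uM in duplicate, then hits were run as concentration series up to 50 uM. Enzyme activity was measured by fluorescence after mobility-shift separation, with loss of signal relative to DMSO taken as activity.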

[6] = molecular target: sheep Cyclooxygenase-1 (Cox1), PTGS1 (gene 443551) (UniProt P05979); assay: NVS_ENZ_oCOX1: NovaScreen (NVS) Enzymatic Assay for sheep Cyclooxygenase-1 (Cox1) (AID 2283239);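 note: actives reduce cyclooxygenase activity so potencies are for inhibitors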
In short: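 Tested in duplicate at 25 uM, then in concentration series if active, against seminal vesicle extract from sheep. Enzyme activity was measured colorimetrically at 0.66 hour and normalised to DMSO.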

[7] = molecular target: guinea pig Leukotriene D4 Receptor (LTD4), CYSLTR1 (gene 100135514) (UniProt Q2NNR5); assay: NVS_GPCR_gLTD4: NovaScreen (NVS) G Protein-Coupled Receptor Assay for guinea pig Leukotriene D4 Receptor (LTD4) (AID 2283248)
In short: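 Guinea pig lung membrane preparation; bound radioligand measured by filter scintillation after 1 h, loss of signal versus DMSO marking displacement. Compounds tested at 25 uM in duplicate, hits retested to max 50 uM.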

[8] = molecular target: human Thromboxane A2 Receptor (TXA2), TBXA2R (gene 6915) (UniProt P21731); assay: NVS_GPCR_hTXA2: NovaScreen (NVS) G Protein-Coupled Receptor Assay for human Thromboxane A2 Receptor (TXA2) (AID 2283282);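 note: actives reduce bound radioligand signal relative to DMSO baseline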
In short: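 Screening ran at 25 uM in duplicate, with concentration series for confirmed actives. Each test measures radioligand binding to human platelet protein after 1 h, cell-free, using filter-based scintillation detection of signal loss relative to DMSO.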

[9] = molecular target: human Vascular Endothelial Growth Factor Receptor 3 (VEGFR3), FLT4 (gene 2324) (UniProt P35916); assay: NVS_ENZ_hVEGFR3: NovaScreen (NVS) Enzymatic Assay for human Vascular Endothelial Growth Factor Receptor 3 (VEGFR3) (AID 2283229)
In short: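 Chemicals first run in duplicate at 25 uM, with actives re-tested in concentration series to a top of 50 uM. Recombinant VEGFR3 activity measured after 1 h via fluorescence with mobility-shift product separation; inhibition fitted relative to DMSO.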

[10] = molecular target: guinea pig Opioid, Kappa 1 Receptor (OpiateK), OPRK1 (gene 100135587) (UniProt P41144); assay: NVS_GPCR_gOpiateK: NovaScreen (NVS) G Protein-Coupled Receptor Assay for guinea pig Opioid, Kappa 1 Receptor (OpiateK) (AID 2283252);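 note: radioligand displacement from kappa opioid receptor in guinea pig cerebellar membranes; active means reduced radioligand binding relative to DMSO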
In short: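 Cell-free tissue prep: guinea pig cerebellar membranes, radioligand displacement, 2 h incubation. Readout: filtration plus scintillation counting. Primary single-point 25 uM duplicate; actives retested in concentration series; DMSO negative control.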

[11] = molecular target: Muscarinic acetylcholine receptor M2 (Homo sapiens) (UniProt P08172); assay: NVS_GPCR_hM2: NovaScreen (NVS) G Protein-Coupled Receptor Assay for human Muscarinic, M2 Receptor (AID 2283273)
In short: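 Filter-based radiodetection read bound radioligand 1 h after dosing CHO-derived membrane protein. Single-concentration duplicates (25 uM) first, then concentration-response for actives; signal loss versus DMSO scored.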

[12] = molecular target: human Vascular Endothelial Growth Factor Receptor 1 (VEGFR1), FLT1 (gene 2321) (UniProt P17948); assay: NVS_ENZ_hVEGFR1: NovaScreen (NVS) Enzymatic Assay for human Vascular Endothelial Growth Factor Receptor 1 (VEGFR1) (AID 2283226)
In short: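 Kinase activity of recombinant human VEGFR1 was read by fluorescence after electrophoretic separation of product from substrate, 1 h post-dosing; initial duplicate single-point testing at 25 uM, followed by concentration-series follow-up, with DMSO as baseline.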

Chain of D(1A) dopamine receptor (Homo sapiens) (P21728 whole entry, looked up): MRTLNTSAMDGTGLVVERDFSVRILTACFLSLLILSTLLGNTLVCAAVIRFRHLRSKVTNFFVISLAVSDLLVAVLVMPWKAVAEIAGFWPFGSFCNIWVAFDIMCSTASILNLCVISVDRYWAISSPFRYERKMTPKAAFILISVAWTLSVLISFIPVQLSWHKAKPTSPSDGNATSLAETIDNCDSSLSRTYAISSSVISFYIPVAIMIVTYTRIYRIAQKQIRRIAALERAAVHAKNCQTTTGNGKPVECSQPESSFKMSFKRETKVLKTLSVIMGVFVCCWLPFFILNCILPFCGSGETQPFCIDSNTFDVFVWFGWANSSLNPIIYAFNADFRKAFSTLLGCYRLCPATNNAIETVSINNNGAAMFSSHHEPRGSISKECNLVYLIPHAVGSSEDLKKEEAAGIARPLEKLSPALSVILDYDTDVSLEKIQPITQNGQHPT
Chain of sheep Cyclooxygenase-1 (Cox1), PTGS1 (gene 443551) (P05979 whole entry, looked up): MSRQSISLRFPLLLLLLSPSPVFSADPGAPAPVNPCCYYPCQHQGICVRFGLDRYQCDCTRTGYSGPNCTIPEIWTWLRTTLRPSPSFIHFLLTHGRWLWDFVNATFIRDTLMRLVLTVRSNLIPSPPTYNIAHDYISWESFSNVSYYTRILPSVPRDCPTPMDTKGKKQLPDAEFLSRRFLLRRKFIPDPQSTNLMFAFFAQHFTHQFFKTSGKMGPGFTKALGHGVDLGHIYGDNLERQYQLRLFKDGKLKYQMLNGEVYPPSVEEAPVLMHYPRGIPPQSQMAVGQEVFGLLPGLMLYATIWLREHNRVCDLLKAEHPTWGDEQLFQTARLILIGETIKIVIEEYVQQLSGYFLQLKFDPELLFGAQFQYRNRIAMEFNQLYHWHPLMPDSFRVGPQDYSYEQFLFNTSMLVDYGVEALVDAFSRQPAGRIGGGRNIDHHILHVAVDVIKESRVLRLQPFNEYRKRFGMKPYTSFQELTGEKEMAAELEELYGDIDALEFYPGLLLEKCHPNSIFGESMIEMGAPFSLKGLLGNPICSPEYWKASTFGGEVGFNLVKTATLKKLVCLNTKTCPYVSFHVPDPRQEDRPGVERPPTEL
Chain of human Thromboxane A2 Receptor (TXA2), TBXA2R (gene 6915) (P21731 whole entry, looked up): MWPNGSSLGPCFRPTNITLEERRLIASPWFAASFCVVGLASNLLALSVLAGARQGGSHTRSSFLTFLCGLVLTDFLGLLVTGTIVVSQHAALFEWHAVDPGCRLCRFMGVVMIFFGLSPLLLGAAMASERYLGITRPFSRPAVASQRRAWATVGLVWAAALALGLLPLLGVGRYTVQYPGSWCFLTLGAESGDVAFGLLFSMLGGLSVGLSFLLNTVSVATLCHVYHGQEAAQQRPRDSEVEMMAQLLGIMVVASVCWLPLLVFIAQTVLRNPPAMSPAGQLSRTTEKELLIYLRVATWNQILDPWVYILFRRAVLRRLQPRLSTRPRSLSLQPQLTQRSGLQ
Chain of human Adenosine A2a Receptor (AdoRA2a), ADORA2A (gene 135) (P29274 whole entry, looked up): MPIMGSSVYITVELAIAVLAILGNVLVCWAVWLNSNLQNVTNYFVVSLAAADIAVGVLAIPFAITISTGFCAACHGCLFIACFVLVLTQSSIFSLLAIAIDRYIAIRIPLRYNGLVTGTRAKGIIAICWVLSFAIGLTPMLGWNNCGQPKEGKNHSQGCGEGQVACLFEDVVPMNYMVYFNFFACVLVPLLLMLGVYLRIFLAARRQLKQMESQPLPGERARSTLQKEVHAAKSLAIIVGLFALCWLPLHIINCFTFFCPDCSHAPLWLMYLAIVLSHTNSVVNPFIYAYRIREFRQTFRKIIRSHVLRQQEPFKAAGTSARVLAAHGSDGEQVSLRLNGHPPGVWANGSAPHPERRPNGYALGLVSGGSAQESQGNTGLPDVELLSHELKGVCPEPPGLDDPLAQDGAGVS
Chain of Muscarinic acetylcholine receptor M2 (Homo sapiens) (P08172 whole entry, looked up): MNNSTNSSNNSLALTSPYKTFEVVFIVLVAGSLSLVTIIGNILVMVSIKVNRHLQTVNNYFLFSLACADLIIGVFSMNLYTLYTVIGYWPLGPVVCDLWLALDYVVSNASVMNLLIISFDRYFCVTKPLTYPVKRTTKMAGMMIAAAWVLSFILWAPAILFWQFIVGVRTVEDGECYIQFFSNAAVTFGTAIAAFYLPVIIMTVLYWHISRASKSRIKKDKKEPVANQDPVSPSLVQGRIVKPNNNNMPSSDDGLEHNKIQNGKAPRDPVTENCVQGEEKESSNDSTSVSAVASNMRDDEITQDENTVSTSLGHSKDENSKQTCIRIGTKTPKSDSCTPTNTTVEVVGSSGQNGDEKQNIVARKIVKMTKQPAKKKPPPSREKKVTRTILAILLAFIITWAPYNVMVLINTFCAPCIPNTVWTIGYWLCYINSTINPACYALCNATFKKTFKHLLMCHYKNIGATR
Chain of guinea pig Opioid, Kappa 1 Receptor (OpiateK), OPRK1 (gene 100135587) (P41144 whole entry, looked up): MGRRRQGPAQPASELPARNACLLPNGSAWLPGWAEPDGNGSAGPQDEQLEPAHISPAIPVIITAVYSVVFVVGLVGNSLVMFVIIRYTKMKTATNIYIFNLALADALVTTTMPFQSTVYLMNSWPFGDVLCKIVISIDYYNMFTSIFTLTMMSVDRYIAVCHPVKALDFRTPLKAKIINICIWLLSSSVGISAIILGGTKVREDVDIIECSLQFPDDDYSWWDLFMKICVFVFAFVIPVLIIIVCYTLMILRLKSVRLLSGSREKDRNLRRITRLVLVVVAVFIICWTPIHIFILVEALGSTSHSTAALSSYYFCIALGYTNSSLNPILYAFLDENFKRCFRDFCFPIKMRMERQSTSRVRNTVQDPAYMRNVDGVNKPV
Chain of guinea pig Leukotriene D4 Receptor (LTD4), CYSLTR1 (gene 100135514) (Q2NNR5 whole entry, looked up): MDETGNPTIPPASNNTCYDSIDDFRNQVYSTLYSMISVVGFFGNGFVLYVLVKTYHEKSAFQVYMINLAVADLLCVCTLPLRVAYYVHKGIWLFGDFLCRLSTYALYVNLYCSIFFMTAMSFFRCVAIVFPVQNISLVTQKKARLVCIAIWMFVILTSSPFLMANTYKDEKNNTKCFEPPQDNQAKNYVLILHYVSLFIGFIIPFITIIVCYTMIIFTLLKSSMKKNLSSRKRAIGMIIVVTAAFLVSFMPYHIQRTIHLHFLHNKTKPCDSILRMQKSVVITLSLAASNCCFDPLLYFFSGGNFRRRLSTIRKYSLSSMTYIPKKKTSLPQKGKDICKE
Chain of human Vascular Endothelial Growth Factor Receptor 3 (VEGFR3), FLT4 (gene 2324) (P35916 whole entry, looked up): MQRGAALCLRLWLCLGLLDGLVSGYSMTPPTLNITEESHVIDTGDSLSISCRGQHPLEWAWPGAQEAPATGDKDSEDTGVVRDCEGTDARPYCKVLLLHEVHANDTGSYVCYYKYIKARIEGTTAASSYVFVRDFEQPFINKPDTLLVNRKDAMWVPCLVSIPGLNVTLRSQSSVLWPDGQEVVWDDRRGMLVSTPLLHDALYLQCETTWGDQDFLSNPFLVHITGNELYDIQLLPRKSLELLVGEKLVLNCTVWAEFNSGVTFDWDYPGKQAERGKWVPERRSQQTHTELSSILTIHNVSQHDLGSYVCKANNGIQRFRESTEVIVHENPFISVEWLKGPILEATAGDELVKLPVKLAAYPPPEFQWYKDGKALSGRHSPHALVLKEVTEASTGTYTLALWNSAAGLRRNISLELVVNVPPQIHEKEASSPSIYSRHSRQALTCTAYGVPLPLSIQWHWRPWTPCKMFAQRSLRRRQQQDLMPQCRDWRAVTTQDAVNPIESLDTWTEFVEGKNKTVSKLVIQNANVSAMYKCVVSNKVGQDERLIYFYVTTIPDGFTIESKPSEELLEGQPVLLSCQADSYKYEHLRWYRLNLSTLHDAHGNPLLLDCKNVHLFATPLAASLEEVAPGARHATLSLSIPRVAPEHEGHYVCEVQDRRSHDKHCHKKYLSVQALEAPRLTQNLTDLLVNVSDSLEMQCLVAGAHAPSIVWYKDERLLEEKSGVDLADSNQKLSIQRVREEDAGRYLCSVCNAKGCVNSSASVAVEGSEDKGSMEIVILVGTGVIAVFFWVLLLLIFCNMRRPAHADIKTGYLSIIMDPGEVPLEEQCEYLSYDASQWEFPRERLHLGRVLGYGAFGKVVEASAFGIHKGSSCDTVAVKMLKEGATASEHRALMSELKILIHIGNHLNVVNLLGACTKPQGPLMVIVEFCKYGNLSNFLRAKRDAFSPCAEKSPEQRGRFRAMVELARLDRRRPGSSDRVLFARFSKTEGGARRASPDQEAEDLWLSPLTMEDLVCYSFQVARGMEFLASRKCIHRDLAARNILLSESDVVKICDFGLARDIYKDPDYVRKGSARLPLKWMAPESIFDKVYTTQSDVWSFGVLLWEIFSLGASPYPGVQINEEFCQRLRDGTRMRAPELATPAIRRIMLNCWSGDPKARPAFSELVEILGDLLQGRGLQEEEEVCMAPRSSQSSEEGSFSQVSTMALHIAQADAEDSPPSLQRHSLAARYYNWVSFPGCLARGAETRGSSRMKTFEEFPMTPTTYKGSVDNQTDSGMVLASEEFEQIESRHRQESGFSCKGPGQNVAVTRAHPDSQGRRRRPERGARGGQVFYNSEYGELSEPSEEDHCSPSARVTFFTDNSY
Chain of human Opioid Receptor Mu (Opiate Mu), OPRM1 (gene 4988) (P35372 whole entry, looked up): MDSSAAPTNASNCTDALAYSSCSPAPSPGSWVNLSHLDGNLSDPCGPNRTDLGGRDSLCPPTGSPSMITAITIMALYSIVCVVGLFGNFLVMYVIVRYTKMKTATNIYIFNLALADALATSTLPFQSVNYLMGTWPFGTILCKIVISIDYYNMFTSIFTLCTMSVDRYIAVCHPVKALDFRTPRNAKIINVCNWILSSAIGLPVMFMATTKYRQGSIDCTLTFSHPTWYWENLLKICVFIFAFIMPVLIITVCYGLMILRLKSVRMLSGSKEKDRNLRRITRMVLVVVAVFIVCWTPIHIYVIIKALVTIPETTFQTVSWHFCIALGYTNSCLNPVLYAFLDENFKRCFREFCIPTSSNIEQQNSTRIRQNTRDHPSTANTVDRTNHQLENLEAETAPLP

ClC(c1ccccc1)(c1ccccc1)c1ccccc1
outcome [1]: inactive | outcome [2]: inactive | outcome [3]: inactive

CCCCC(CC)COC(C)=O (stereo not given)
outcome [4]: inactive

CC(=O)CC(=O)Nc1ccccc1
outcome [5]: inactive

c1ccc(CCc2ccccc2)cc1
outcome [6]: inactive

C=CCOC(=O)CCCCCC
outcome [2]: inactive

O=C1c2ccccc2C(=O)c2c(O)ccc(O)c21
outcome [7]: inactive

Nc1ccc(Cl)c([N+](=O)[O-])c1
outcome [1]: inactive

COC(=O)c1ccc([N+](=O)[O-])cc1
outcome [7]: inactive | outcome [8]: inactive

CCOC(=O)[C@@H](C)Oc1ccc(Oc2nc3ccc(Cl)cc3o2)cc1
outcome [9]: inactive | outcome [6]: inactive

COc1ccc(CCN2CCC(Nc3nc4ccccc4n3Cc3ccc(F)cc3)CC2)cc1
outcome [10]: inactive | AC50 [11]: 3.04 µM (active) | AC50 [8]: 0.227 µM (active) | AC50 [4]: 0.115 µM (active)

CC(=O)Nc1ccc(C(=O)CCl)cc1
AC50 [12]: 40.1 µM (active) | outcome [6]: inactive | AC50 [8]: 10.7 µM (active)

CN(c1nccc(=O)[nH]1)C1CCN(c2nc3ccccc3n2Cc2ccc(F)cc2)CC1
outcome [10]: inactive | outcome [2]: inactive | outcome [11]: inactive | AC50 [8]: 0.761 µM (active) | outcome [4]: inactive
